Measurements published in PubChem BioAssay AID1159580 (chemical genetic matrix, 2015).
Among all 5,500 compounds or so, about 2,000 (36%) were called active. Inconclusive results (about 18%) are left out. No stated cut-off is given here; in the data, active means normalized growth mostly below about 0.91 (no sharp cut-off); inconclusive means no clear call, values can overlap the other calls; inactive means mostly above about 0.92. The list shows a part of the results.

Experiment: chemical genetic growth profiling, strain panel (AID 1159580);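 further: tested at 20 µM; growth read once vehicle control cultures reached saturation at 30 °C; 1 = growth at the plate median or of vehicle wells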
Settings: growth OD

Measured: normalized growth

COc1nc(NC(C)C)nc(NC(C)C)n1
inactive: S. cerevisiae deletion strains, locus YJR075W, strain HOC1, stronger effect = lower value 1 | S. cerevisiae deletion strains, locus YKL009W, strain mrt4, stronger effect = lower value 1.02 | S. cerevisiae deletion strains, locus YKL068W, stronger effect = lower value 1.01 | S. cerevisiae deletion strains, locus YKL085W, strain MDH1 (second series), stronger effect = lower value 1.01 | S. cerevisiae deletion strains, locus YKL085W, strain MDH1, stronger effect = lower value 1.01 | S. cerevisiae deletion strains, locus YKL160W, strain elf1, stronger effect = lower value 1.02 | S. cerevisiae deletion strains, locus YKL190W, strain CNB1, stronger effect = lower value 1.02 | S. cerevisiae deletion strains, locus YKR001C, strain vps1, stronger effect = lower value 1.02 | S. cerevisiae deletion strains, locus YKR026C, strain gcn3, stronger effect = lower value 1.02 | S. cerevisiae deletion strains, locus YKR091W, strain srl3, stronger effect = lower value 1.02 | S. cerevisiae deletion strains, locus YLL001W, strain dnm1, stronger effect = lower value 1.02 | S. cerevisiae deletion strains, locus YLL026W, stronger effect = lower value 1.02 | S. cerevisiae deletion strains, locus YLL041C, strain sdh2, stronger effect = lower value 1.02 | S. cerevisiae deletion strains, locus YLR027C, strain aat2, stronger effect = lower value 1.03 | S. cerevisiae deletion strains, locus YLR039C, strain RIC1, stronger effect = lower value 1.02 | S. cerevisiae deletion strains, locus YLR058C, strain SHM2, stronger effect = lower value 1 | S. cerevisiae deletion strains, locus YLR102C, strain apc9, stronger effect = lower value 1.02 | S. cerevisiae deletion strains, locus YLR113W, strain HOG1, stronger effect = lower value 0.986 | S. cerevisiae deletion strains, locus YLR221C, strain rsa3, stronger effect = lower value 1.04 | S. cerevisiae deletion strains, locus YLR258W, strain gsy2, stronger effect = lower value 1.01 | S. cerevisiae deletion strains, locus YLR262C, strain YPT6 (second series), stronger effect = lower value 1.02 | S. cerevisiae deletion strains, locus YLR262C, strain YPT6, stronger effect = lower value 1.02 | S. cerevisiae deletion strains, locus YLR268W, strain sec22, stronger effect = lower value 1.01 | S. cerevisiae deletion strains, locus YLR320W, strain mms22, stronger effect = lower value 1.04 | S. cerevisiae deletion strains, locus YLR330W, strain CHS5, stronger effect = lower value 1.01 | S. cerevisiae deletion strains, locus YLR342W, strain FKS1 (second series), stronger effect = lower value 1.03 | S. cerevisiae deletion strains, locus YLR342W, strain FKS1, stronger effect = lower value 1.01 | S. cerevisiae deletion strains, locus YLR357W, strain rsc2, stronger effect = lower value 1.03 | S. cerevisiae deletion strains, locus YLR370C, strain arc18, stronger effect = lower value 1.04 | S. cerevisiae deletion strains, locus YLR371W, strain rom2, stronger effect = lower value 1.02 | S. cerevisiae deletion strains, locus YLR384C, strain iki3, stronger effect = lower value 1.03 | S. cerevisiae deletion strains, locus YLR418C, strain cdc73, stronger effect = lower value 1.01 | S. cerevisiae deletion strains, locus YML016C, strain PPZ1, stronger effect = lower value 1.01 | S. cerevisiae deletion strains, locus YML032C, strain rad52, stronger effect = lower value 1.02 | S. cerevisiae deletion strains, locus YML120C, strain ndi1, stronger effect = lower value 1.02 | S. cerevisiae deletion strains, locus YML124C, strain tub3, stronger effect = lower value 1.02 | S. cerevisiae deletion strains, locus YMR058W, strain fet3, stronger effect = lower value 1.03 | S. cerevisiae deletion strains, locus YMR078C, strain ctf18, stronger effect = lower value 1.03 | S. cerevisiae deletion strains, locus YMR125W, strain sto1, stronger effect = lower value 1.03 | S. cerevisiae deletion strains, locus YMR129W, stronger effect = lower value 1.01 | S. cerevisiae deletion strains, locus YMR205C, strain PFK2, stronger effect = lower value 1.01 | S. cerevisiae deletion strains, locus YMR223W, strain ubp8, stronger effect = lower value 1.02 | S. cerevisiae deletion strains, locus YMR231W, strain pep5, stronger effect = lower value 1.02 | S. cerevisiae deletion strains, locus YMR263W, strain SAP30, stronger effect = lower value 1.02 | S. cerevisiae deletion strains, locus YMR307W, strain GAS1, stronger effect = lower value 1.04 | S. cerevisiae deletion strains, locus YNL067W, strain RPL9B, stronger effect = lower value 1.01 | S. cerevisiae deletion strains, locus YNL071W, strain lat1, stronger effect = lower value 1.01 | S. cerevisiae deletion strains, locus YNL128W, strain TEP1, stronger effect = lower value 1 | S. cerevisiae deletion strains, locus YNL153C, strain GIM3, stronger effect = lower value 1.01 | S. cerevisiae deletion strains, locus YNL183C, strain NPR1, stronger effect = lower value 0.999 | S. cerevisiae deletion strains, locus YNL209W, strain ssb2, stronger effect = lower value 1.02 | S. cerevisiae deletion strains, locus YNL233W, strain BNI4, stronger effect = lower value 1.01 | S. cerevisiae deletion strains, locus YNL248C, strain rpa49, stronger effect = lower value 1.04 | S. cerevisiae deletion strains, locus YNL250W, strain rad50, stronger effect = lower value 1.01 | S. cerevisiae deletion strains, locus YNL271C, strain bni1, stronger effect = lower value 1.01 | S. cerevisiae deletion strains, locus YNL298W, strain CLA4, stronger effect = lower value 1.03 | S. cerevisiae deletion strains, locus YNL307C, strain MCK1, stronger effect = lower value 1.03 | S. cerevisiae deletion strains, locus YNL322C, strain KRE1 (second series), stronger effect = lower value 1.02 | S. cerevisiae deletion strains, locus YNL322C, strain KRE1, stronger effect = lower value 1 | S. cerevisiae deletion strains, locus YNR049C, strain mso1, stronger effect = lower value 1.05 | S. cerevisiae deletion strains, locus YNR052C, strain pop2, stronger effect = lower value 1.03 | S. cerevisiae deletion strains, locus YOL006C, strain TOP1, stronger effect = lower value 1.03 | S. cerevisiae deletion strains, locus YOL012C, strain htz1 1.23 | S. cerevisiae deletion strains, locus YOL147C, strain pex11, stronger effect = lower value 1.02 | S. cerevisiae deletion strains, locus YOR001W, strain rrp6, stronger effect = lower value 1.02 | S. cerevisiae deletion strains, locus YOR061W, strain CKA2, stronger effect = lower value 1 | S. cerevisiae deletion strains, locus YOR069W, strain VPS5, stronger effect = lower value 1.01 | S. cerevisiae deletion strains, locus YOR070C, strain gyp1, stronger effect = lower value 1.03 | S. cerevisiae deletion strains, locus YOR080W, strain dia2, stronger effect = lower value 1.03 | S. cerevisiae deletion strains, locus YOR083W, strain WHI5, stronger effect = lower value 1.01 | S. cerevisiae deletion strains, locus YOR106W, strain vam3, stronger effect = lower value 1.02 | S. cerevisiae deletion strains, locus YOR136W, strain idh2, stronger effect = lower value 1.02 | S. cerevisiae deletion strains, locus YOR144C, strain elg1, stronger effect = lower value 1.03 | S. cerevisiae deletion strains, locus YOR184W, strain ser1, stronger effect = lower value 1.03 | S. cerevisiae deletion strains, locus YOR231W, strain MKK1, stronger effect = lower value 1.05 | S. cerevisiae deletion strains, locus YOR265W, strain rbl2, stronger effect = lower value 1.01 | S. cerevisiae deletion strains, locus YOR270C, strain vph1, stronger effect = lower value 1.06 | S. cerevisiae deletion strains, locus YOR290C, strain snf2, stronger effect = lower value 0.997 | S. cerevisiae deletion strains, locus YOR316C, strain cot1, stronger effect = lower value 1.02 | S. cerevisiae deletion strains, locus YPL051W, strain arl3, stronger effect = lower value 1.01 | S. cerevisiae deletion strains, locus YPL055C, strain LGE1, stronger effect = lower value 1.02 | S. cerevisiae deletion strains, locus YPL078C, strain atp4, stronger effect = lower value 1.01 | S. cerevisiae deletion strains, locus YPL106C, strain sse1, stronger effect = lower value 1.01 | S. cerevisiae deletion strains, locus YPL240C, strain hsp82, stronger effect = lower value 1.01 | S. cerevisiae deletion strains, locus YPL241C, strain CIN2, stronger effect = lower value 1.02 | S. cerevisiae deletion strains, locus YPL256C, strain CLN2, stronger effect = lower value 1.08 | S. cerevisiae deletion strains, locus YPR119W, strain clb2, stronger effect = lower value 1.01 | S. cerevisiae deletion strains, locus YPR141C, strain kar3, stronger effect = lower value 1.03 | S. cerevisiae deletion strains, locus YPR163C, strain tif3, stronger effect = lower value 1.02 | S. cerevisiae deletion strains, locus YPR167C, strain met16, stronger effect = lower value 1.02 | S. cerevisiae deletion strains, strain wtn01, stronger effect = lower value 1.01 | S. cerevisiae strains, strain wild type, stronger effect = lower value 1
